Screens as filed in PubChem.
A selection: hits, their analogues and other compounds. The true share with any hit is near 6.4%.
RORg inh: qHTS for inhibitors of ROR gamma transcriptional activity; Potency, µM (top dose mostly 53.6 µM), without a hit: top-dose activity change, negative = inhibition, actives largely listed as inhibitors; Drosophila S2 Gal4-RORgamma UAS-luciferase reporter, 20 h; 5.4% of 310,000 active; note: nearly all actives have a fitted effect of over 60% in size
Target sequence (P51450 whole entry, looked up, the tested form may be a part): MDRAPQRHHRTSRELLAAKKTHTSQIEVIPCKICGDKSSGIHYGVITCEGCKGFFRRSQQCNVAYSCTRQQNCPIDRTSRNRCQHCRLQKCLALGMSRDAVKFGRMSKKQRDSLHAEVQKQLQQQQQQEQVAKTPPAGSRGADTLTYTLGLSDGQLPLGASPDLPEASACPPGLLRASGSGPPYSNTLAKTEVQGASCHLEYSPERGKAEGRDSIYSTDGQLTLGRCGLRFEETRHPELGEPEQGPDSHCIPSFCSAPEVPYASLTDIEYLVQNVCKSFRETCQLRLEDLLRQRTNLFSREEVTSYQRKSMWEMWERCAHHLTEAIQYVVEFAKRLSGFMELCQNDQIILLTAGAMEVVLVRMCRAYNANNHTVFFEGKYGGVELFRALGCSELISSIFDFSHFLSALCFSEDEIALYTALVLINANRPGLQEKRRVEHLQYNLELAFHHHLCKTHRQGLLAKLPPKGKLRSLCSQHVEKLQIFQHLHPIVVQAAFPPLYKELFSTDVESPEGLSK
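Schneider cells (Drosophila), stable Gal4 DBD–ROR gamma + UAS-luc; 1 hr cmpd preincubation; Cu2+ induction 700 uM final; 20 hr ambient; luminescence.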
Gal4-VP16 FLuc: VP16 counterscreen qHTS for inhibitors of ROR gamma transcriptional activity. Drosophila S2 Gal4-VP16 UAS-luciferase, luminescence, 20 h. Potency, µM (titrated, usually from 53.6 µM), inactives show at the highest dose activity, negative = inhibition, most hits filed as inhibitors. 3.5% of 310,000 active. AID 2546, 2010;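 note: Gal4-VP16 expression switched on by copper sulfate through the metallothionein promoter; nearly all actives have a fitted effect of over 50% in size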
Luc counter: Counterscreen for Luciferase (Kinase-Glo TM) Inhibition | 0.28% of 200,000 active | Kinase-Glo luciferase, ATP luminescence, 8 min | Potency, µM (titrated, usually from 38.3 µM), for the others: at the highest dose activity change, negative = inhibition, most hits filed as inhibitors; note: nearly all actives have a fitted effect of over 60% in size
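Luminescence was the read-out, taken after 8-minute incubation at ambient temperature. Luciferase turned over luciferin with 10 uM ATP in imidazole pH 7.2 buffer containing KCl, MgCl2, Tween 20 and BSA.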
Numbers without * were called inactive; ? = inconclusive; / = no result given; ! = repeats disagree; [ ] = dose if it differs, or a comment. Calls come from the whole dose curve; as a rule, active = well fitted curve in the direction sought with a large enough effect; inconclusive = small, poorly fitted or top-dose-only effect, or another doubt; inactive = no such curve, though single readings can be large; an effect the other way counts as inactive or inconclusive. % is set by controls: 0 for no effect and ±100 for the full control effect; potency is the fitted concentration of half-maximal effect.

SMILES	RORg inh	Gal4-VP16 FLuc	Luc counter
COC[C@H]1OC(=O)c2coc3c2[C@@]1(C)C1=C(C3=O)[C@H]2CCC(=O)[C@@]2(C)C[C@H]1OC(C)=O	?	?	-16%
Cc1ccc(-c2nc3ccccc3c(=O)n2-c2ccc(O)cc2)cc1	?	-1%	0%
O=C(COc1ccc(S(=O)(=O)N2CCOCC2)cc1)N1CCN(Cc2ccc3c(c2)OCO3)CC1	15%	?	-4%
C[C@H](CCC(=O)O)C[C@H](C)C[C@H](C)C(=O)/C=C(\O)[C@H](C)C[C@H](C)C/C=C/[C@@H](C)[C@@H](O)[C@@H](C)[C@@H](O)C[C@@H]1CC[C@@](C)([C@H]2CC[C@@](C)([C@@H](C)O)O2)O1	-2%	-7%	-2%[39.9 µM]
COc1ccc(/C=C/c2cc(O)cc(O)c2)cc1	1.4µM*	3.5µM*	-2%
CCc1ccc(N2C(=O)NC(=O)/C(=C\C=C\c3ccco3)C2=O)cc1	22%	-5%	/
CCC(C)n1c(O)c(/C=N/Nc2ccccc2)c(=O)[nH]c1=S (centres undefined)	14µM*	6.3µM*	-2%
CCCCN1C(=O)/C(=C/C=C/c2ccco2)C(=O)NC1=S	1%	2%	-1%
Cc1ccc(C(=O)n2c(N)nc3ccccc32)cc1	1.6µM*	6.3µM*	11µM*
Cc1c2ccncc2c(C)c2c1[nH]c1ccccc12	10µM*	5.6µM*	-2%
COc1ccc(Cn2c(=O)oc3ccc(C)cc32)cc1OC	18%	?	6%
CCCCOC(C)=O	3%	5%	/
C=C(C)[C@@H]1CC[C@]2(C(=O)O)CC[C@]3(C)C(CCC4[C@@]5(C)CC[C@H](O)C(C)(C)C5CC[C@]43C)C12 (some centres undefined)	3.2µM*	-6%	/
CC(C)(C)c1cc(O)ccc1O	3.5µM*!	3.2µM*	-3%[7.66 µM]
COc1ccc(CCNC2CCCCC2)cc1	-14%	-4%	-1%
COc1cc(-n2c(=S)[nH]c3ccccc3c2=O)c(Cl)cc1Cl	2.8µM*	5.6µM*	2%
COc1cccc(-n2c(=S)[nH]c3ccccc3c2=O)c1	4.5µM*	?	6%
NC(=NCCc1ccc(I)cc1)SCCCc1cnc[nH]1	1%	-5%	0%
C[C@@H](O)CN(CCN(C[C@@H](C)O)C[C@@H](C)O)C[C@@H](C)O.O=[N+]([O-])O.[Cu]	/	/	-1%[7.66 µM]
CCCCn1c(=O)c(C(=O)Nc2ccccc2N)c(O)c2ccccc21	5.6µM*	7.1µM*	/
C=C(C)[C@@]12OC3(c4ccccc4)O[C@@H]1[C@@H]1[C@@H]4O[C@]4(CO)[C@@H](O)[C@]4(O)C(=O)C(C)=C[C@H]4[C@@]1(O3)[C@H](C)[C@H]2OC(=O)/C=C/C=C/c1ccccc1	34%	-21%	/
C=C(C)CN1CC[C@]23c4c5ccc(O)c4O[C@H]2c2[nH]c4ccccc4c2C[C@@]3(O)C1C5	-5%	-20%	/
O=C(NC(=S)Nc1ccccc1N1CCCC1)c1ccccc1Br	2.8µM*	2.8µM*	/
C[C@H]1O[C@@H](O[C@H]2[C@@H](O)C[C@H](O[C@H]3[C@@H](O)C[C@H](O[C@H]4CC[C@@]5(C)[C@H](CC[C@@H]6[C@@H]5CC[C@]5(C)[C@@H](C7=CC(=O)OC7)CC[C@]65O)C4)O[C@@H]3C)O[C@@H]2C)C[C@H](O)[C@@H]1O	1.6µM*	-12%	0%
Cc1nc2ccccc2cc1C[N+]12CN3CN(CN(C3)C1)C2	/	/	0%[7.66 µM]
SMILES	RORg inh	Gal4-VP16 FLuc	Luc counter
Nc1ccc(-c2ccc(N)c(Cl)c2)cc1Cl	5%	-6%	/
COC(=O)c1ccccc1N	9%	-8%	/
CC1(C)C(=O)[C@@H]2OC2[C@@]2(C)C1CC(O)[C@]1(C)C2CC[C@@]2(C)C(c3ccoc3)OC(=O)C3OC312 (some centres undefined)	2%	-15%	-3%
COc1ccc(CN2C(=O)NC(=O)/C(=C/c3cc(OC)c(OC)c(OC)c3)C2=O)cc1	-3%	-10%	/
Cc1ccc(O)cc1 (tested in a mixture with another compound)	/	/	-6%[7.66 µM]
O=C(N/N=C1/CN2CCC1CC2)c1cc2ccccc2cc1O	3.5µM*	13µM*	-6%
C[C@@H]1O[C@H](O[C@H]2C[C@@H](O)[C@@]3(CO)[C@H]4[C@@H](O)C[C@]5(C)[C@@H](C6=CC(=O)OC6)CC[C@]5(O)[C@H]4CC[C@]3(O)C2)[C@@H](O)[C@H](O)[C@@H]1O	-9%[16.9 µM]	-8%[17 µM]	-4%[17.1 µM]
O=C=NC1CCCCC1	5%	-4%	/
CCSC(=O)Cl	-7%	7%	/
[N-]=[N+]=NCC(=O)c1c[nH]c(=O)[nH]c1=O	/	/	-12%[7.66 µM]
COc1ccc2[nH]c(C)c(CCNCc3cc(OC)c(OC)c(OC)c3)c2c1	?	18µM*	-2%
CCN1C[C@]2(C)CC[C@H](O)[C@@]34[C@@H]5C[C@@H]6[C@@H](OC)C[C@@](O)(C5[C@H]6O)[C@@H](C[C@@H]23)[C@@H]14	/	/	-2%
Cn1c(NN=O)nc2ccccc21	0.035µM*	?	-1%
c1ccc2cc3c(cc2c1)-c1cccc2cccc-3c12	-17%	3%	/
CCCCOCC1CO1 (centres undefined)	1%	7%	/
COC(=O)NC(=S)Nc1ccccc1NC(=S)NC(=O)OC	?	0%	-1%
CC(C)(C)NS(=O)(=O)c1ccc(OCC(=O)N2CCN(Cc3ccccc3)CC2)cc1	-39%	?	-2%
[N-]=[N+]=CC(=O)CC[C@H](N)C(=O)O	/	/	-1%[7.66 µM]
CCOC(=O)N1C(C)CN(/[N+]([O-])=N/Oc2ccc([N+](=O)[O-])cc2[N+](=O)[O-])CC1C (centres undefined)	11µM*	?	/
CN(CC(=O)O)C(=O)[C@H](Cc1ccccc1)NC(=O)[C@@H](CCCN=C(N)N)NC(=O)[C@@H](N)Cc1ccc(O)cc1	23%	-6%	/
O=C(CSC1c2ccccc2-c2ccccc21)N/N=C/c1ccc(C(=O)O)cc1	-35%	-2%	1%
CC1=C(O)C(=O)[C@H]2O[C@@H]2C1=O	2.8µM*	8.9µM*	-2%
O=c1cc(-c2ccc(O)c(O)c2)oc2cc(O)cc(O)c12	22µM*!	11µM*!	2%
CCNN	-14%	-6%	/
C[C@@]12CCC(=O)C[C@@H]1CC[C@@H]1[C@@H]2CC[C@]2(C)C(=O)CC[C@@H]12	-7%	5%	-1%
SMILES	RORg inh	Gal4-VP16 FLuc	Luc counter
Cc1nn(C)c(C)c1-c1cccc2c1CCC(N(C)C)C2 (centres undefined)	-12%	8%	-4%[39.9 µM]
O=c1[nH]c(=S)[nH]c(O)c1N=Nc1ccc(-c2ccccc2)cc1[N+](=O)[O-]	?	18µM*	-3%
CC(C)[N+](=O)[O-]	2%	1%	/
Nc1ccccc1-c1ccccc1	32%	5%	/
Cc1nc(C(=O)O)nn1-c1ccc([N+](=O)[O-])cc1	15%	?	1%
Cc1ccc(N2C(=O)NC(=O)/C(=C/C=C/c3ccco3)C2=O)cc1	13µM*	10µM*	0%
CCCN1[C@H](C(=O)OC)C[C@@H]2CC[C@@H](O)C[C@@H]21	-21%	1%	-1%
